{"source": "paper PMC5540273", "about": "(PLoS ONE, 2017);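 note: KINOMEscan kinase panel screen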", "data": [{"tested_on": "CSNK1E", "details": "concentration: 1 μM, replicates: in singlicate; n = 1", "units": {"%Inh": "%"}, "values": [{"smiles": "Cc1ccc(C)c(NC(=O)NC2CCN(c3ccnc(Nc4ccc(F)cc4)n3)C2)c1", "note": "(stereo not shown) [GSK1379720]", "%Inh": 11}, {"smiles": "Cl.Cl.NCC(NC(=O)c1cc(-c2ccccc2)c(-c2ccnc3[nH]ccc23)s1)c1ccccc1", "note": "(stereo not shown) [GSK1321561]", "%Inh": 99.9}, {"smiles": "CN(C)Cc1ccc(-c2ccc3c(Nc4ccc(Oc5ccccn5)cc4)ccnc3c2)o1", "note": "[GW567148]", "%Inh": 23}, {"smiles": "COc1cccc(C(=O)Nc2cccc(Oc3ccc4nc(NC(=O)C5CC5)cn4n3)c2)c1", "%Inh": 19}, {"smiles": "CNC(=O)c1ccccc1Nc1nc(Nc2ccc(N3CCOCC3)cc2)ncc1Cl.Cl", "note": "[GSK1576028]", "%Inh": 13}, {"smiles": "C[C@@H]1CC[C@@H](C(=O)Nc2ccccc2)CN1c1cc(-c2ccc3c(N)n[nH]c3c2)nc(N)n1", "note": "[GSK2286062]", "%Inh": 0}, {"smiles": "Cn1cc(-c2ccc3c(c2)CCN3C(=O)Cc2cccc(Cl)c2)c2c(N)ncnc21", "note": "[GSK2606590]", "%Inh": 63}, {"smiles": "FC(F)(F)c1ccc(/C=C/c2cncnc2Nc2ccc3[nH]c(Cc4ccccc4)nc3c2)cc1", "note": "[GW709199]", "%Inh": 28}, {"smiles": "COc1cccc(NC(=O)NC2CCN(c3ccnc(Nc4cc(OC)c(OC)c(OC)c4)n3)C2)c1", "note": "(stereo not shown) [GSK1379763]", "%Inh": 0}, {"smiles": "Fc1ccc(-c2ncn(C3CCNCC3)c2-c2ccnc(Oc3ccc(-c4ccccc4)cc3)n2)cc1", "note": "[SB-245391]", "%Inh": 99.5}, {"smiles": "Oc1cc(Nc2ccnc3cc(I)ccc23)ccc1F", "note": "[GW552771]", "%Inh": 16}, {"smiles": "COC(=O)Nc1nc2ccc(Oc3ccc(NC(=O)Nc4cc(C(F)(F)F)ccc4F)cc3)cc2n1C.Cl", "note": "[GW692089]", "%Inh": 0}, {"smiles": "CC(=O)N1CCN(c2ccc(Nc3nccc(-c4sc(C(C)C)nc4-c4cccc(NS(=O)(=O)c5cccc(Cl)c5)c4)n3)cn2)CC1", "note": "[GSK1660437]", "%Inh": 0}, {"smiles": "Cl.Cl.NCC(C(=O)Nc1cc(Br)c(-c2ccnc3[nH]ccc23)s1)c1ccccc1", "note": "(stereo not shown) [GSK1269851]", "%Inh": 28}, {"smiles": "CC(C)(C)c1ccc2nccc(Nc3cccc(O)c3)c2c1", "note": "[GW856795]", "%Inh": 0}, {"smiles": "NCCCC(NC(=O)c1cc(Br)c(-c2ccnc3[nH]ccc23)s1)c1ccccc1.O=C(O)C(F)(F)F.O=C(O)C(F)(F)F", "note": "(stereo not shown) [GSK1287544]", "%Inh": 84}, {"smiles": "Cl.c1ccc(-c2ccc3c(Nc4ccc5[nH]ncc5c4)ccnc3c2)nc1", "note": "[GW440137]", "%Inh": 41}, {"smiles": "c1ccc(Oc2ccc(Nc3ccnc4cc(-c5ccc(CNCCN6CCOCC6)o5)ccc34)cc2)nc1", "note": "[GW567145]", "%Inh": 0}, {"smiles": "O=C(Nc1cccc(Oc2ccc3nc(NC(=O)C4CC4)cn3n2)c1)c1ccccc1C(F)(F)F", "%Inh": 20}, {"smiles": "CC(C)c1nc(-c2cccc(NS(=O)(=O)c3c(F)cccc3F)c2F)c(-c2ccnc(Nc3ccc(N4CCOCC4)nc3)n2)s1", "note": "[GSK2008607]", "%Inh": 4}, {"smiles": "Nc1ncc(-c2cccnc2)c2scc(-c3ccc4c(c3)CCN4C(=O)Cc3ccccc3)c12", "note": "[GSK683281]", "%Inh": 35}, {"smiles": "Cn1cc(-c2ccc3c(c2)CCN3C(=O)Cc2cccc(F)c2)c2c(N)ncnc21", "note": "[GSK2603358]", "%Inh": 77}, {"smiles": "Cl.NC(=O)c1cccc(Nc2nccc(Nc3ccc(Oc4c(Cl)cccc4Cl)c(Cl)c3)n2)c1", "note": "[GW659009]", "%Inh": 0}, {"smiles": "COCCOCCOc1cc2ncc3c4ccc(C#N)cc4[nH]c3c2cc1OC", "%Inh": 2}, {"smiles": "COc1cccc(-c2ccc3c(NC(=O)C4CC4)n[nH]c3n2)c1", "note": "[SB-710903]", "%Inh": 16}, {"smiles": "Nc1ncc(-c2ccc3nccc(-c4ccncc4)c3c2)cc1S(=O)(=O)N1CCOCC1", "note": "[GSK1627798]", "%Inh": 42}, {"smiles": "Cc1ccc(C(=O)N2CC[C@@H](O)C2)cc1-n1c(C)cc(OCc2ccc(F)cc2F)c(Br)c1=O", "%Inh": 0}, {"smiles": "O=C(O)C(F)(F)F.O=C(O)C(F)(F)F.O=c1[nH]ccc2nc(N[C@@H]3CCCNC3)nc(Nc3ccc(S(=O)(=O)N4CCOCC4)cc3)c12", "note": "[GSK2177277]", "%Inh": 99.9}, {"smiles": "COc1cc(Nc2nccc(-c3c(-c4cccc(NC(=O)c5c(F)cccc5F)c4)nn4ncccc34)n2)cc(OC)c1OC", "note": "[GSK327238]", "%Inh": 94.7}, {"smiles": "COc1cccc(C2=C(Nc3ccc(Cl)c(C(=O)O)c3)C(=O)NC2=O)c1", "note": "[SB-390769]", "%Inh": 13}, {"smiles": "Cc1ccc(C(=O)Nc2ccc(Nc3ccnc4cc(-c5nccs5)ccc34)cc2O)cc1.Cl", "note": "[GW494702]", "%Inh": 8}]}]}
